Results from PubChem BioAssay AID485288 (Southern Research Specialized Biocontainment Screening …, 2010).
Potency and affinity values are given separately. Activity calls are given as the source filed them. Where a call stands in place of a potency, no number is given. The rule behind the calls is not given here.

Target: Large T antigen (Simian virus 40) (UniProt P03070)
Experiment: SV40 large T antigen ATPase inhibitors, SAR follow-up, biochemical, ADP-Hunter detection, purified TAg, synthesized compounds, set 3 (AID 485288)

Chain of Large T antigen (Simian virus 40) (P03070 whole entry, looked up): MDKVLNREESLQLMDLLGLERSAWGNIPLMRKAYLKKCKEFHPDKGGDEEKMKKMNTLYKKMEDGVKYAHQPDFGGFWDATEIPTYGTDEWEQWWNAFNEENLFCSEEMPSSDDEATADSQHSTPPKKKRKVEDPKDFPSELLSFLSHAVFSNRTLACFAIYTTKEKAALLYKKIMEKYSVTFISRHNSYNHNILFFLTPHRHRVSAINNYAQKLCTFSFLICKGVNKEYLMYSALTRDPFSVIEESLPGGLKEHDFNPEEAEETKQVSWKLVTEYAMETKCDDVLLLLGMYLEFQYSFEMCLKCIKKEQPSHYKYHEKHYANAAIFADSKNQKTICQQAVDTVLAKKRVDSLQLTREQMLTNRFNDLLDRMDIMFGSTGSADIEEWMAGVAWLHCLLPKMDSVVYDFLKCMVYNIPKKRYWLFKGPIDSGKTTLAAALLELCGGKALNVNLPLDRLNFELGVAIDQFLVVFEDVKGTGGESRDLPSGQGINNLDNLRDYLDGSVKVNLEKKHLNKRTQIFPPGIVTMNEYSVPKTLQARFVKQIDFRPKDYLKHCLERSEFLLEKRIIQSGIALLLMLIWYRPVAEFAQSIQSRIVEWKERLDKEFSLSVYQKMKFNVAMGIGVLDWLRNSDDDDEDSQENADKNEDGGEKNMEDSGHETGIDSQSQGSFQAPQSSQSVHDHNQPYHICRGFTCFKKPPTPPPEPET

## CC(C)(c1ccccc1)c1ccc(O)cc1
  outcome: inactive

## Cc1cc(C(C)(C)c2ccc(O)c(C)c2)ccc1O
  outcome: inactive
